Shown are actives, neighbours in structure and some others; about 6.2% of the full set was active somewhere.
NR3A LBD binder = binders of NR3A ligand-binding domain, primary screen, biophysical, differential scanning fluorimetry, uHTS. Glutamate receptor ionotropic, NMDA 3A (GRIN3A) ligand-binding domain. NR3A LBD differential scanning fluorimetry, Tm shift; 0% = protein alone, 100% = glycine-bound protein. Tm shift relative to glycine control, % at 25 µM. 340,000 tested, 2.5% active;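 active means melting temperature shift of at least 10% of the positive control shift, at one fixed dose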
NTR1 ag = agonists of human NTR1, primary screen, imaging, U2OS cells, beta-arrestin-GFP, high content. NTR1-U2OS beta-arrestin-GFP spot imaging, agonist mode. activation, % at 20 µM. 330,000 tested, 0.17% active. AID 493036, 2011;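 active means activation at or above 40% of the spot to cytoplasm intensity ratio, with at least 20 cells analyzed; inconclusive means wells under 20 cells, flagged as cytotoxic or low count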;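 further: 0% = DMSO without peptide and 100% = 100 nM NTR1 peptide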
H9c2 protect = cardioprotection against H2O2-induced cell death, primary screen, uHTS, H9c2 cells, ATPLite luminescence; AID 588492, 2011; H9c2 cardiomyocytes, H2O2 injury protection, 2 h; 360,000 tested, 0.63% active; protection from H2O2 cell death, % at 20 µM;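 active means compounds giving at least 50% protection of heart cells from peroxide-induced death in the single-dose screen, raw or plate-pattern-corrected value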;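 further: 0% = DMSO wells with peroxide and 100% = DMSO wells without peroxide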
AI-2 QS modul = Vibrio harveyi AI-2 quorum sensing modulators, primary screen, JMH597 strain, luminescence/OD600 ratio; Vibrio harveyi JMH597 AI-2 luminescence/OD600 ratio, 9 h; active compounds read low; strain lacks LuxN and CqsS sensors; 0 = neutral-control median; 300,000 tested, 0.4% active; AID 2094, 2009; activity change, % at 7.5 µM; in the data active means activity change below about -75%, passing the limit was not always enough; inconclusive means no clear call, values can overlap the other calls;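 further: luminescence divided by OD600 gain over 9 h not by final OD600 alone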
SUMO Mot1 rescue = yeast Mot1-301 growth rescue at high temperature, primary screen, SUMOylation pathway inhibitor project, S. cerevisiae, ATP luminescence, 38.5C. growth rescue, % at 18.8 µM. S. cerevisiae Mot1-301 growth rescue; percent above DMSO median, 100 means doubled. 320,000 tested, 1% active. AID 2716, 2010;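 active means every valid replicate shows activation above 250% relative to neutral control wells; inactive means the rest, any valid replicate at or below 250%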;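 further: OY570 slx delta 5 strain wells were the positive control but not used for scaling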
AHR act = AHR activators, primary screen, cell-based, luminescence, luciferase reporter, human; Aryl hydrocarbon receptor (Homo sapiens), P35869; AHR-responsive luciferase reporter cells; activation, % at 5 µM; 320,000 tested, 2.5% active; AID 2796, 2010; in the data active means activation above about 47%;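 further: 0% = vehicle wells and 100% = reference agonist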
Target sequence (P35869 whole entry, looked up): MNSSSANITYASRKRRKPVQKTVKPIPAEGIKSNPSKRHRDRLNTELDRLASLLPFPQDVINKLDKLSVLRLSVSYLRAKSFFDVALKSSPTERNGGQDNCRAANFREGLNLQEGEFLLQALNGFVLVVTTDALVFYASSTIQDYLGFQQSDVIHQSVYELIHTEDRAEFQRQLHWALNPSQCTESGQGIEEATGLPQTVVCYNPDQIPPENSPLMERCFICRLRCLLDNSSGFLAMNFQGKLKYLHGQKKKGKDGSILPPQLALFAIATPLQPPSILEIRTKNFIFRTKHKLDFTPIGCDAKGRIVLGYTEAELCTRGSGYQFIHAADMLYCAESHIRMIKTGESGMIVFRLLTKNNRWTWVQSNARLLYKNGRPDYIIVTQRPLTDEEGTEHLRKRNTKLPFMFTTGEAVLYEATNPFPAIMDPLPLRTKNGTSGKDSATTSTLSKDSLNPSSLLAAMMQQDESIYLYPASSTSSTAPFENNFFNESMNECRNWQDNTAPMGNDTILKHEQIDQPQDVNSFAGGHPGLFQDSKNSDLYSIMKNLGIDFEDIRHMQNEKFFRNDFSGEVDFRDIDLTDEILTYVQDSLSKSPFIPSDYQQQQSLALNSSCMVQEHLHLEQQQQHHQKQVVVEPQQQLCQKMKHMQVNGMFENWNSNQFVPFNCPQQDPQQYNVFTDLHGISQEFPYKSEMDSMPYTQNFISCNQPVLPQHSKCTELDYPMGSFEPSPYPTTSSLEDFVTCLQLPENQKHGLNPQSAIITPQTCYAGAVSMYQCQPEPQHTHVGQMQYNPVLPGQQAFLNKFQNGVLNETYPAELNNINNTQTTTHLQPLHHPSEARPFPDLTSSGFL
JMH597 growth = Vibrio harveyi growth inhibition, confirmation, counter-screen for AI-2 quorum sensing project, JMH597 strain, OD600 absorbance | shares compounds with AI-2 QS modul | 9 h; lacks LuxN and CqsS sensors | growth inhibition, % at 7.5 µM | 750 tested, 1% active;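 active means every replicate shows growth inhibition above 50%; inconclusive means at least half, but not all, replicates pass that cutoff; inactive means fewer than half of replicates pass it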
BB721 const-QS lum = luminescence inhibition in constitutive-on V. harveyi, confirmation, counter-screen for LuxS inhibitor project, strain BB721, luminescence readout. shares compounds with AI-2 QS modul. 750 tested, 95% active. Vibrio harveyi BB721 luminescence, 9 h. inhibition, % at 7.5 µM;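 active means inhibition above about 80% in every replicate, not just on average, limit read from the data; inconclusive means at least half of replicates past the limit, but not all; inactive means fewer than half of replicates past the limit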
BB721 growth = growth inhibition of V. harveyi BB721, confirmation, cytotoxicity control for AI-2 quorum sensing inhibitors, strain BB721, absorbance OD600; growth inhibition, % at 7.5 µM; 750 tested, 3% active; Vibrio harveyi BB721 growth, 9 h; shares compounds with AI-2 QS modul;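 active means every replicate shows growth inhibition above 50%; inconclusive means at least half but not all replicates above 50% inhibition; inactive means under half of replicates above 50% inhibition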
JMH597 AI-2 mod = Vibrio harveyi AI-2 signaling luminescence modulation – JMH597 strain, confirmation; shares compounds with AI-2 QS modul; AID 2736, 2010; inhibition, % at 7.5 µM; 750 tested, 97% active; Vibrio harveyi JMH597 AI-2 quorum sensing luminescence, 9 h; luxN and CqsS knockout, AI-2 only;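 active means every replicate shows more than 75% inhibition of signal versus neutral control wells; inconclusive means half to three quarters of replicates exceed 75% inhibition; inactive means fewer than half of replicates exceed 75% inhibition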
* = called active by the depositor; ? = inconclusive; / = not tested or not shown.

SMILES	NR3A LBD binder	NTR1 ag	H9c2 protect	AI-2 QS modul	SUMO Mot1 rescue	AHR act	JMH597 growth	BB721 const-QS lum	BB721 growth	JMH597 AI-2 mod
Cc1cc(C)c2c(=O)[nH][nH]c2n1	3.3	/	7.8	/	/	/	/	/	/	/
Cc1cc(C(=O)N/N=C/c2ccc([N+](=O)[O-])s2)c2ccccc2n1	-5.8	-0.4	-8.5	28.2	-9.0	5.3	/	/	/	/
CN1c2ccccc2-c2nc3ccccc3n2C1c1ccccn1 (centres undefined)	-2.2	0.8	8.0	15.2	/	45.1	/	/	/	/
CCc1nnc(NC(=O)CSc2ccc(-c3ccc(F)cc3)nn2)s1	/	-0.2	/	-93.1*	0.1	2.7	-22.6	89.8*	-10.0	93.1*
CC12CCC(=O)N1C(C(=O)Nc1ccc(SC(F)F)cc1)CS2 (centres undefined)	/	1.1	4.7	-94.1*	1.0	0.4	23.7	95.4*	16.6	95.8*
CC(C)NS(=O)(=O)c1ccc(NC(=O)C(C)OC(=O)C2CCC2)cc1 (centres undefined)	1.9	-0.8	-6.5	/	-6.9	1.9	/	/	/	/
Cc1cccc(NC(=O)c2cc(S(=O)(=O)N3CCCCC3)c[nH]2)c1	/	/	-5.8	/	/	/	/	/	/	/
CCn1c(SCc2ccccc2)nnc1-c1ccc(S(=O)(=O)N2CCCCC2)cc1	-2.2	1.3	-19.5	?	96.8	-1.0	42.1	88.8*	59.2	94.4*
CC(C)(C)OC(=O)NCCCCCNC(=O)c1ncn2c1c(=O)[nH]c1ccccc12	/	/	15.5	/	/	/	/	/	/	/
COc1ccc(C(=O)c2ccc3oc(-c4ccc(OC)cc4)c(C#CCCO)c3c2)cc1	-5.2	14.7	-10.3	11.0	-13.2	6.9	/	/	/	/
O=C(NCCOc1ccccc1)c1cccc(S(=O)(=O)NCc2ccccc2)c1	-3.8	1.2	-11.8	-97.0*	103.8	-0.3	?	98.9*	8.9	99.3*
CC(C)c1ccc(CNC(=O)CCc2ccccc2)cc1	-2.1	1.0	-3.3	-88.8*	-3.3	3.9	12.5	95.8*	1.0	97.2*
Cc1onc(-c2ccccc2)c1-c1nnc(CN2CCN(S(=O)(=O)c3ccccc3)CC2)o1	-0.1	-0.3	-15.7	/	3.8	12.2	/	/	/	/
COc1cccc(OCc2nc(-c3cccc([N+](=O)[O-])c3)no2)c1	3.7	1.5	-8.2	-83.4*	20.2	2.2	13.6	86.3*	-20.6	93.0*
COc1ccc(S(=O)(=O)n2cccc2)cc1	1.5	-0.6	-1.2	?	0.1	1.0	23.8	96.0*	-23.9	99.4*
CC(C)c1ccc(NC(=O)C2CSC3(C)CCC(=O)N23)cc1 (centres undefined)	-0.3	-0.6	-1.7	-91.3*	-15.8	-1.6	3.2	93.2*	1.1	96.0*
O=C(NC(Cc1ccccc1)C(=O)O)/C(=C/c1ccc([N+](=O)[O-])cc1)NC(=O)c1ccco1 (centres undefined)	0.8	-0.6	3.4	8.9	-6.6	1.8	/	/	/	/
O=C(/C=C/c1ccccc1Cl)NCc1ccco1	-1.3	1.2	-4.3	-83.1*	3.2	-1.4	4.8	93.0*	18.3	93.7*
COc1ccc(OC)c(S(=O)(=O)Nc2cccc3ccccc23)c1	3.1	-0.5	-9.9	10.0	-10.4	23.2	/	/	/	/
c1ccc(COc2ccc(-c3cc4nc(NCCN5CCOCC5)ccn4n3)cc2)cc1	/	/	-5.1	/	/	/	/	/	/	/
O=CN(/C=C1\Sc2ccccc2C1=O)Cc1ccccc1	22.2*	1.4	-1.7	-89.9*	-6.7	13.1	78.0	95.8*	-59.3	97.2*
CCOc1ccc(N(CC(=O)NCc2ccc(F)cc2)C(=O)c2snc(C(N)=O)c2N)cc1	2.6	-0.4	6.9	16.0	6.1	1.2	/	/	/	/
COc1cccc(OCc2nc(-c3ccc(Br)o3)no2)c1	0.6	0.5	3.2	-82.6*	/	12.2	38.5	95.6*	-1.0	97.2*
Cc1cccc(/C(N)=N/OC(=O)c2cccc3ccccc23)c1	/	5.1	-21.8	-84.8*	80.3	73.2*	61.6	97.5*	?	97.7*
Cc1ccc(/C=N/NC(=O)CC2N=C(Cc3ccccc3)NNC2=O)cc1 (centres undefined)	0.3	0.6	5.0	10.8	-6.9	41.1	/	/	/	/
SMILES	NR3A LBD binder	NTR1 ag	H9c2 protect	AI-2 QS modul	SUMO Mot1 rescue	AHR act	JMH597 growth	BB721 const-QS lum	BB721 growth	JMH597 AI-2 mod
O=C(CSc1ncc(-c2ccccc2)[nH]1)Nc1ccccc1	-5.8	0.3	-5.2	-82.4*	9.5	1.8	15.6	93.4*	22.6	93.9*
O=C(O)C(c1ccccc1)C(O)c1ccc2c(c1)OCO2 (centres undefined)	3.3	/	1.0	/	/	/	/	/	/	/
CCc1nnc(NC(=O)CSc2ccc(-c3ccccc3OC)nn2)s1	0.6	0.0	10.5	-87.0*	-0.5	0.8	-7.7	98.1*	-7.2	98.5*
C#CCN(C[C@H]1[C@H](OC(=O)NCc2ccccc2F)[C@H](OC(=O)NCc2ccccc2F)C[C@H]2C(=O)N(c3ccccc3)C(=O)[C@@H]12)S(=O)(=O)c1ccc(C)cc1	/	/	-1.4	/	/	/	/	/	/	/
CCc1ccc(CN(C)C(=O)c2cc(COc3cccc(C(F)(F)F)c3)on2)nc1	-0.7	0.5	-7.2	-83.4*	-1.1	0.8	?	92.1*	?	94.6*
O=C(CN1C(=O)c2ccccc2S1(=O)=O)Nc1ccc(S(=O)(=O)N2CCCC2)cc1	4.2	0.0	-0.4	-95.0*	61.7	3.2	12.9	97.9*	28.5	98.1*
Cc1cc(C(=O)NNC(=O)c2ccc(S(=O)(=O)N(C)C)cc2)c(C)o1	-0.5	-0.6	5.7	-84.4*	-12.8	1.9	11.6	88.0*	12.1	93.2*
Cc1nn(CC(=O)Nc2ccc(S(N)(=O)=O)cc2)c(=O)c2ccccc12	4.1	0.4	-2.0	-83.9*	-8.7	0.5	-11.4	97.9*	-14.0	98.6*
NC(=O)c1ccc(N=Nc2c(-c3ccccc3)[nH]n(-c3ccccc3)c2=O)cc1	/	6.5	/	37.9	1.8	12.2	/	/	/	/
CCCCN1C(=O)N(CCc2ccc(F)cc2)S(=O)(=O)c2cc(C(F)(F)F)ccc21	-0.5	4.1	2.4	/	/	/	/	/	/	/
O=C(COc1ccc(Cl)cc1Br)N1CCN(c2ncccn2)CC1	-2.5	0.2	-5.2	/	/	/	/	/	/	/
